A selection: hits, their analogues and other compounds. The true share with any hit is near 9.6%.
USP17 block = inhibitors of human USP17 deubiquitinase; Ubiquitin carboxyl-terminal hydrolase 17-like protein 5 (Homo sapiens), A8MUK1; purified USP17, Ub-rhodamine cleavage fluorescence, 3 h; inhibition, % at 50 µM; 47,000 tested, 6.5% active; AID 1645855, 2021
USP30 block = inhibitors of human USP30 deubiquitinase; inhibition, % at 25 µM; purified USP30, Ub-rhodamine cleavage fluorescence; Ubiquitin carboxyl-terminal hydrolase 30 (Homo sapiens), Q70CQ3; AID 1645860, 2021; 47,000 tested, 5.3% active
* = called active by the depositor. Rule as the data show it: active = inhibition above about 30%; inactive = the rest.

Results for Cc1ccc(-c2nn(-c3ccc(Cl)cc3)c3c2cnc2ccccc23)cc1 ?
USP17 block: 5; USP30 block: 17

What do the screens show for `O=C(Nc1ccccc1)c1nc(-c2cn(-c3ccccc3)nn2)no1`?
USP17 block: 17; USP30 block: 41*

Results for CCn1ncc(CN(C)C(=O)Nc2ccc(Cl)cc2)c1C ?
USP17 block: 16; USP30 block: 32*

Results for COc1ccc2[nH]c3c(c2c1)CCN1C(=O)N(c2ccccc2C(=O)NC2CCCCC2)C(=O)[C@]31C ?
USP17 block: 20; USP30 block: -1

How did O=C(Nc1cccnc1)c1cc(F)cc(F)c1 do in these assays?
USP17 block: 5; USP30 block: 19

Results for O=C(NCc1ccncc1)c1ccc2ccc(N3CCN(CC4CC4)CC3)n2c1 ?
USP17 block: -106; USP30 block: -401

How did CC(=O)c1cccc(NS(=O)(=O)c2c(C(C)C)nc3sc(C)cn23)c1 do in these assays?
USP17 block: -1; USP30 block: -8

How did O=C(Nc1ccc(-n2cccc2)c(Cl)c1)c1cccc([N+](=O)[O-])c1 do in these assays?
USP17 block: 27; USP30 block: -65

How did COc1ccc(NC(=O)CSc2ccc(F)cc2)cc1 do in these assays?
USP17 block: 28; USP30 block: 34*

What do the screens show for `COc1ccc(-c2ocnc2C(=O)Nc2ccc(C)c(F)c2)cc1OC`?
USP17 block: 10; USP30 block: 23

How did O=C(CCC(=O)N1CCOc2ccccc21)Nc1cc(F)ccc1F do in these assays?
USP17 block: 0; USP30 block: 12

How did Cc1nc(N2CCN(C)CC2)ncc1C(=O)NCCCc1ccccc1 do in these assays?
USP17 block: 13; USP30 block: 18

What do the screens show for `Cc1cccc(NC(=O)CC(c2cccc(F)c2)n2cccc2)n1` (stereo not drawn)?
USP17 block: -10; USP30 block: -5

What do the screens show for `Cc1ccc(CNC(=O)CCC(=O)N2CCCn3nc(-c4cccn4C)cc32)cc1`?
USP17 block: -39; USP30 block: -275

How did COCCCNC(=O)c1ccc(Cn2c(=O)c3ccccc3n(CC(=O)N3CCN(c4ccccc4)CC3)c2=O)cc1 do in these assays?
USP17 block: -3; USP30 block: -21

How did CCc1nc2ccc(C(=O)Nc3nc(-c4ccc5c(c4)CCN5C(=O)C4CC4)cs3)cc2nc1CC do in these assays?
USP17 block: -4; USP30 block: -19

What do the screens show for `Cc1noc(-c2ccc(-n3cnc(C(=O)NCc4ccccc4)c3)nc2)n1`?
USP17 block: 21; USP30 block: 30*

Results for CCOC(=O)c1c(C)nc2n(Cc3ccccc3)c3ccccc3n12 ?
USP17 block: 30; USP30 block: 61*

What do the screens show for `Cc1cc(=O)oc2cc(OCC(=O)NC(C)CCc3ccccc3)ccc12` (stereo not drawn)?
USP17 block: -6; USP30 block: 0

What do the screens show for `COc1cccc(CN(C)C(=O)CC(c2ccccc2)c2ccccc2)c1`?
USP30 block: 41*

What do the screens show for `CNC(=O)CN1CC2(CCN(Cc3ccccc3)CC2)COc2ccccc2S1(=O)=O`?
USP17 block: 13; USP30 block: 19

What do the screens show for `CN(c1ccccc1)S(=O)(=O)c1cccc(C(=O)N2CCCCCC2)c1`?
USP17 block: 2

Results for CNc1nc(C2CCN(C(=O)C3CCCO3)CC2)nc2c1CCN(C)C2 (stereo not drawn) ?
USP17 block: -41; USP30 block: -131

What do the screens show for `O=C(Cn1c(-c2ccccc2)ncc(C(=O)NC2CC2)c1=O)Nc1ccccc1`?
USP17 block: 36*; USP30 block: 73*

How did Cc1ccc(C2N3CC4(C)CN2CC(c2ccccc2)(C3)C4=O)cc1 (stereo not drawn) do in these assays?
USP17 block: 19; USP30 block: 34*

What do the screens show for `CC(NC(=O)c1cc(-c2ccccc2)c(N2CCOCC2)s1)c1ccccc1` (stereo not drawn)?
USP17 block: 1; USP30 block: 13

What do the screens show for `CC1CCCCN1c1nc(F)c2c(c1F)S(=O)(=O)CCN2Cc1cccnc1` (stereo not drawn)?
USP17 block: 35*; USP30 block: -36

How did Cc1cc(C)c(NC(=O)c2ccc3c(c2)-c2ccccc2S(=O)(=O)N3C)c(C)c1 do in these assays?
USP17 block: 18; USP30 block: 14

Results for COCCN1[C@H]2CCN(C(=O)C3CC3)CC[C@@H]2Oc2ccccc2S1(=O)=O ?
USP17 block: 12; USP30 block: 15

What do the screens show for `O=C(c1ccc(Cn2c(=O)[nH]c3ccccc3c2=O)cc1)N1CCN(Cc2ccc3c(c2)OCO3)CC1`?
USP17 block: 33*; USP30 block: 25

Source: PubChem (Buhrlage Lab, Dana-Farber Cancer Institute and Novartis Institutes for BioMedical Research (Cambridge, Mass))
